In PubChem BioAssay one finds outcome, AC50 and IC50 data, which are given here for 21 molecules.

One may read the AC50 as the concentration at which the activity in the assay is half-maximal. As usually defined, the IC50 is the concentration that gives 50% inhibition.

The structures appear in SMILES notation. Results filed as inconclusive are left out. Active and inactive are the calls of the source. Unless noted, no cut-off is given here; in the data, nearly all actives have AC50 up to about 26 µM.

Test [1] can be described thus: viability loss in pontine glioma line – cell-based, SU-DIPG-XXV, MIPE5.0, CellTiter-Glo, qHTS, dose response (AID 1347065).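 Note: cells exposed to compound for 48 hours before ATP readout.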 The following applies: CellTiter-Glo ATP luminescence.
A short description of test [2]: JHH-DIPG-1 glioma cell viability, MIPE5.0 library, CellTiter-Glo luminescence, qHTS (AID 1347067).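 Note: cells exposed to compound for 48 hours before readout.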 To be noted: JHH-DIPG-1 glioma viability, CellTiter-Glo ATP luminescence.
Test [3] is described as follows: SU-DIPG-XXV glioma cell viability, MIPE5.0 library, qHTS (AID 1347068; cut-off not given, nearly all actives have IC50 up to about 30 µM;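 for IC50: cells exposed to compound for 48 hours before viability readout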). In general terms: Quantitative high-throughput screening tests each substance at several concentrations.

On to `CCNCc1nc2c(N)nc3ccccc3c2n1CC(C)(C)O`, for which the result in test [1], in test [2] and in test [3] was inactive.

With `O=c1c(-n2ccnn2)c[nH]n1-c1cc(N2CCOCC2)ncn1`, the AC50 in test [1] was 20.9 µM (active). Further, the molecule was called inactive in test [2].

In the case of `Cc1cccc(-c2[nH]c(CNc3ccccc3F)nc2-c2ccc3ncnn3c2)n1`, the outcome in test [1] and in test [3] was inactive.

`c1ccc(-c2ccc(CNc3nc(-c4ccccn4)nnc3-c3ccccc3)cc2)cc1`: the AC50 was 3.32 µM (active) in test [1] and 10.5 µM (active) in test [2]. In addition, in test [3], the IC50 was 2.95 µM (active).

For the molecule `COc1ccc(CNC(=O)c2cc(-c3cncc(Cl)c3)cnc2-c2ccccn2)nc1OC`, the molecule was classed as inactive in test [1], in test [2] and in test [3].

As to `C=CC(=O)Nc1ccc(F)c(-c2ncnc3[nH]cc(C(=O)OCC)c23)c1`, the AC50 in test [1] and in test [2] was 18.6 µM (active) in each case.

Regarding `Cc1ccc(-c2ccc(C)cn2)nc1`, the molecule was classed as inactive in test [1], in test [2] and in test [3].

In the case of `Nc1nccc(-c2c(-c3ccc(F)cc3)ncn2C2CCN(Cc3ccon3)CC2)n1`, the molecule was called inactive in test [1], in test [2] and in test [3].

Regarding `CN1CCN(CCCNc2ncc(Cl)c(-c3cc4c(C(=O)NC5CC5)cccc4s3)n2)CC1`, the AC50 in test [1] is 23.5 µM (active). Moreover, the outcome in test [3] was inactive.

Turning to `Cc1ccc(NC(=O)c2ccc(CN3CCNCC3)cc2)cc1Nc1nccc(-c2cccnc2)n1`, the AC50 in test [1] was 23.5 µM (active). Moreover, the call in test [2] and in test [3] was inactive.

`COc1ccccc1C(=O)Nc1cc2c(cc1N1CCCCC1)n(C)c(=O)n2C`: the AC50 in test [1] was 18.6 µM (active). In addition, in test [3], the call was inactive.

In the case of `COc1cc(N2CCN(C)CC2)ccc1Nc1ncc2c(n1)N(C)c1ccccc1C(=O)N2`, the AC50 in test [1] was 20.9 µM (active). Also, the molecule was called inactive in test [3].

As for `C[C@@H]1CC2C3C[C@H](F)C4=CC(=O)C=C[C@]4(C)[C@@]3(F)[C@@H](O)C[C@]2(C)[C@@]1(OC(=O)c1ccco1)C(=O)SCF` (stereo partly drawn), the AC50 in test [1] was 20.9 µM (active). The molecule was called inactive in test [3].

As for `Cc1ccc(Nc2nnc(Cc3ccncc3)c3ccccc23)cc1Br`, the AC50 in test [1] is 14.8 µM (active); in test [2], 18.6 µM (active).

In the case of `C[C@H](NC(=O)c1c(N)nn2cccnc12)c1cc2cccc(C#Cc3cnn(C)c3)c2c(=O)n1-c1ccccc1`, in test [1], the AC50 is 12.9 µM (active). In test [3], the outcome was inactive.

With `CC(C)(CNC(=O)c1cccc(-c2noc(C(F)(F)F)n2)c1)c1coc(-c2ccccc2)n1`, in test [1], the AC50 was 20.9 µM (active). The molecule was called inactive in test [3].

`Clc1cc2c(NC3CCCC3)nnc(-c3ccncc3)c2cc1Cl`: the AC50 in test [1] was 23.5 µM (active). Also, the molecule was classed as inactive in test [3].

`COC(=O)/C=C/C(=O)N(O)CCCCNCc1ccc(COC(=O)Nc2cccc3ccccc23)cc1`: the values for the AC50 in test [1] and in test [2] were 20.9 µM (active) and 18.6 µM (active), respectively.

Consider `CN1CC[C@@H](c2c(O)cc(O)c3c(=O)cc(-c4ccc(C(F)(F)F)cc4Cl)oc23)[C@@H]1CO`, for which the AC50 in test [1] was 23.5 µM (active). Besides, the result in test [2] was inactive.

In the case of `CC(C)[C@@H](CS(=O)(=O)C(C)C)N1C(=O)[C@@](C)(CC(=O)O)C[C@H](c2cccc(Cl)c2)[C@H]1c1ccc(Cl)cc1`, the AC50 in test [1] is 18.6 µM (active); in test [2], 23.5 µM (active).

Regarding `CCc1cc2c(cc1N1CCC(N3CCOCC3)CC1)C(C)(C)c1[nH]c3cc(C#N)ccc3c1C2=O`, in test [1], the AC50 is 2.04 µM (active). Besides, the result in test [3] was inactive.
